Bioassay records: PubChem BioAssay, several laboratories
Hits are enriched below; roughly 4.1% of the tested compounds scored in any of these assays.
Jurkat NFkB inh: inhibitors of the PMA/ionomycin-induced NF-kB reporter in Jurkat cells | AID 435003 | inhibition, % at 4 µM | 0.53% of 330,000 active | PMA/ionomycin-induced NF-kB luciferase reporter, luminescence; in the data active means inhibition above about 50%
KLF5 inhibitor: kruppel-like factor 5 inhibition; DLD-1 KLF5 promoter-luciferase reporter, luminescence; inhibition, % at 5 µM; 0.23% of 290,000 active; AID 1700;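 active means inhibition above a per-plate limit of that plate's mean compound inhibition plus 3 SD, cut at about 60% in these data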;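 further: 0% = DMSO wells and 100% = LY294002 at 200 µM; higher means less KLF5 promoter-driven luciferase light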
697 NFkB inh: lowers PMA/ionomycin-induced NF-kB signal in 697 B cells | 697 B-cell NF-kB luciferase reporter, 16 h | inhibition, % at 4 µM | 0.33% of 330,000 active | AID 435022; in the data active means inhibition above about 35%
Mdm2 MdmX PPI: human Mdm2/MdmX binding inhibition; O15151+Q00987; SaOS-2 split-luciferase Mdm2/MdmX complementation, luminescence; inhibition, % at 8 µM; 3% of 330,000 active;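 active means inhibition of at least 50% at 8 µM in the primary screen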
Target sequence (O15151 whole entry, looked up): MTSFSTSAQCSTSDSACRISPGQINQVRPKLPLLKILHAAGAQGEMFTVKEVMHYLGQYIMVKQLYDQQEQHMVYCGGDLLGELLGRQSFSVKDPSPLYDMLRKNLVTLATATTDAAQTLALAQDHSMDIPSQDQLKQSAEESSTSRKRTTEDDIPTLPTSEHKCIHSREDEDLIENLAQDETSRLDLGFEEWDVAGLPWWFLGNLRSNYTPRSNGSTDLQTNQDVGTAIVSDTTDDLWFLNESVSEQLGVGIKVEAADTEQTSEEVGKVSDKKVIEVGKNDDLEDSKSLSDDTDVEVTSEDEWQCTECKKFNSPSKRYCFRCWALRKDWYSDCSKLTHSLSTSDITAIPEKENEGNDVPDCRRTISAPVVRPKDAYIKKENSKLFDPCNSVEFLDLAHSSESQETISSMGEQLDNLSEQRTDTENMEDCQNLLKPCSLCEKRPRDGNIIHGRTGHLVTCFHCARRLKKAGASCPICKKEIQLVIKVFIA
Target sequence (Q00987 whole entry, looked up): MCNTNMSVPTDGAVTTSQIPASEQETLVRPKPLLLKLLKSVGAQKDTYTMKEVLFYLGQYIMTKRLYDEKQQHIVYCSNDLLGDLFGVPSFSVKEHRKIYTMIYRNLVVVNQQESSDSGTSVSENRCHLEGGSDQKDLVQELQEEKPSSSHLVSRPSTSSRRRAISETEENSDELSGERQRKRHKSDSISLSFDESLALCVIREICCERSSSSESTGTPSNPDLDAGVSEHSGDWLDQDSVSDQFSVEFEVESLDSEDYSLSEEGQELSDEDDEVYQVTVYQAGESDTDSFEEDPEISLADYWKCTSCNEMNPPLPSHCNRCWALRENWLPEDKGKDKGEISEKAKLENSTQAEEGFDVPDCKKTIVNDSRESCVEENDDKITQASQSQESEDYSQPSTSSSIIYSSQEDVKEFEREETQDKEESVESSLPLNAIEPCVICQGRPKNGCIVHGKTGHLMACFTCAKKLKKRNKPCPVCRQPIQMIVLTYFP
Gli-Sufu block: antagonists of Gli-Sufu signaling | inhibition, % at 5 µM | Sufu-KO-LIGHT fibroblasts, Gli luciferase reporter luminescence | 0.74% of 340,000 active;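 active means inhibition above about 55%, limit read from the data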;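 further: 0% = DMSO-treated cells and 100% = wells with medium but no cells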
aSyn UTR inh: MLPCN primary screen, SNCA 5' untranslated region; alpha-synuclein 5'UTR reporter, inhibitor activity; inhibition, % (tested at 7.5 µM); 0.82% of 300,000 active; in the data active means inhibition above about 60%;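 further: H4 neuroglioblastoma cells stably carrying SNCA 5'UTR luciferase fusion; 0% = DMSO wells and 100% = positive control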
Mdm2 MdmX conf: human Mdm2/MdmX binding inhibition, confirmed | 55% of 10,000 active | luminescent assay | shares compounds with Mdm2 MdmX PPI | inhibition, % at 8 µM; in the data active means inhibition above about 40%
FLuc counter: full-length luciferase inhibition in Mdm2/MdmX counter-screen | shares compounds with Mdm2 MdmX PPI | SaOS-2 full-length luciferase counterscreen, luminescence | inhibition, % at 8 µM | 77% of 6,200 active | AID 504607;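 active means mean inhibition at 8 µM reaching about 37%, which flags the compound as non-specific, limit read from the data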;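 further: p53-null SaOS-2 cells with luciferase driven by a doxycycline-inducible promoter; compound on cells about two nights before reading with doxycycline added after day one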
* marks the source's active call; other numbers are inactive results; ? = inconclusive; · = not tested or not shown.

SMILES	Jurkat NFkB inh	KLF5 inhibitor	697 NFkB inh	Mdm2 MdmX PPI	Gli-Sufu block	aSyn UTR inh	Mdm2 MdmX conf	FLuc counter
O=C(CCl)N1CCN2C(=O)c3ccccc3C12c1ccc(Cl)cc1 (centres undefined)	-5	4	-3	100*	3	36	48*	28
O=C(NC1CCCCC1)C(c1ccc(F)cc1)N(Cc1ccccc1)C(=O)CN1C(=O)c2ccccc2S1(=O)=O (centres undefined)	-8	-16	5	61*	14	22	66*	94*
Cc1cc(C(=O)CCl)c(C)n1CCc1ccc(F)cc1	25	-41	22	92*	-3	4	62*	34
COC(=O)c1sc2nc(CN3CCN(c4cccc(C(F)(F)F)c4)CC3)[nH]c(=O)c2c1C	0	-35	20	2	-8	-5	·	·
CCN(C(=O)COC(=O)/C=C/c1ccc(OC)c(OC)c1)c1c(N)n(Cc2ccccc2)c(=O)[nH]c1=O	·	·	·	·	-2	·	·	·
CC1CCN(c2nc3ccc(C(=O)NCCCN4CCCCC4C)cc3s2)CC1 (centres undefined)	-47	5	-42	-7	·	-277	·	·
CC1=CC(C)(C)N(S(=O)(=O)c2ccc(C)cc2)c2ccccc21	34	9	17	64*	9	41	64*	88*
CCCCN(CC)CCNC(=O)c1cc2c(=O)n(CC)c3ccccc3c2s1	-29	-35	1	73*	31	-274	52*	66*
O=C(O)c1cccc(-c2ccc(/C=N/n3cnc4sc5c(c4c3=O)CCCC5)o2)c1	5	10	10	-9	·	-14	·	·
CC(=O)Nc1ccc(NC(=O)c2cc(=O)c3cc(C)cc(C)c3o2)cc1	14	5	13	67*	-4	-61	54*	90*
O=C(Cn1c(=O)oc2cc(S(=O)(=O)N3CCCC3)ccc21)N1CCc2ccccc2C1	4	-7	4	9	17	11	·	·
COc1ccc(-c2cc(C(F)F)n3ncc(C(=O)N4CCc5ccccc54)c3n2)cc1	41	3	-54	67*	26	?	56*	73*
N/C(=N\N=C/c1ccc(F)cc1)N/N=C\c1ccc(F)cc1	-13	-12	-6	60*	24	-20	4	·
COc1ccc(C(=O)Oc2c(CN3CCOCC3)cc(Cl)c3cccnc23)cc1	3	9	13	55*	6	54	35	43*
CCOc1ccccc1N(CC(=O)NCCSc1ccccc1)S(C)(=O)=O	-5	-8	5	-20	0	1	·	·
O=[N+]([O-])c1ccc(-c2nc(-c3cccs3)c(-c3cccs3)[nH]2)cc1	2	-33	-13	56*	3	17	15	·
COC(=O)C1=C(N)Oc2cc(N(C)C)ccc2C1c1ccccc1OC (centres undefined)	37	-6	-101	61*	12	83*	40*	42*
CCOC(=O)C1CCCN(C(=O)c2ccc(Cl)c(S(=O)(=O)N3CCc4ccccc43)c2)C1 (centres undefined)	·	·	·	·	0	·	·	·
COc1ccc(NS(=O)(=O)c2ccc(NC(=O)c3cnn4c(C(F)F)cc(-c5ccc(C)cc5)nc34)cc2)cc1	·	-26	·	·	·	·	·	·
COc1ccc(Cn2cccc(NC(=O)Nc3cccc(C#N)c3)c2=O)cc1	13	-8	-3	67*	-4	15	7	·
COc1ccc(C(=O)Nc2cc3c(cc2N2CCCCC2)n(C)c(=O)n3C)cc1OC	-18	-5	29	38	26	7	·	·
Cc1nc(Nc2cccc(C(F)(F)F)c2)nc2c1C(=O)CC(C)C2 (centres undefined)	-7	-17	-6	54*	9	·	12	·
O=C(COC(=O)C1CC2CCCC(C1)C2=O)NNC(=O)c1ccccc1F (centres undefined)	0	·	-23	10	0	-2	·	·
O=[N+]([O-])c1cc(-c2nnc(C34CC5CC(CC(C5)C3)C4)o2)cc([N+](=O)[O-])c1	-4	-21	16	10	26	-97	·	·
COc1cccc(CNC(=O)Cn2c(=O)c3cccn3c3ccccc32)c1	2	-3	9	3	8	1	·	·
SMILES	Jurkat NFkB inh	KLF5 inhibitor	697 NFkB inh	Mdm2 MdmX PPI	Gli-Sufu block	aSyn UTR inh	Mdm2 MdmX conf	FLuc counter
COc1cc(C(=O)OCCCN(C)C)cc(OC)c1OC	0	-10	11	13	6	15	·	·
CC(C)c1ccc(NC(=O)CSc2n[nH]c(=O)n2-c2ccc3c(c2)OCCO3)cc1	4	-13	-11	17	1	-9	·	·
O=C(Cn1cnc2c(nnn2Cc2ccc(F)cc2)c1=O)Nc1ccc2c(c1)OCCO2	-7	-17	-2	71*	4	5	21	·
Cc1ccc2nc(N(CCCN(C)C)C(=O)c3ccc(S(=O)(=O)N4CCOCC4)cc3)sc2c1	-7	-13	5	24	49	9	·	·
NC(=O)c1nsc(C(=O)N(CC(=O)NCc2ccccc2)c2ccc(F)cc2)c1N	-16	-28	-18	-14	1	-6	·	·
Cc1cc(-c2ccccc2)nc2cc(C(=O)N(Cc3ccccc3)Cc3ccccc3)nn12	19	3	-16	51*	0	40	1	·
CC(C)(C)c1ccc(-n2nc(C#N)c(Cl)cc2=O)cc1	40	11	13	100*	-2	-25	100*	1
Cc1ccc(/C=N/N2C(=S)SC(C)(C)C2N(O)C(=O)Nc2ccc([N+](=O)[O-])cc2)cc1 (centres undefined)	-2	-1	7	67*	-17	11	25	·
Cc1ccc(-c2csc(=Nc3cccnc3)n2CCCn2ccnc2)cc1C	30	9	-96	71*	46	34	75*	24
COCCCN1CCN(C2Cc3ccccc3Sc3ccc(Cl)cc32)CC1 (centres undefined)	-5	7	-14	43	6	-13	·	·
COc1ccc(CC(=O)Nc2ccc(S(=O)(=O)N3CCN(C)CC3)cc2)cc1	-8	·	10	-9	-7	·	·	·
Cc1cccc(Nc2nc(N)c([N+](=O)[O-])c(NCc3ccccc3)n2)c1	8	-21	-14	52*	22	14	33	·
CCOc1ccc(C(=O)O/N=C(\N)c2ccccn2)cc1	13	17	-160	95*	21	62*	86*	33
Cn1nnnc1Sc1c(Cl)cccc1[N+](=O)[O-]	17	-18	13	14	11	-35	·	·
C=CCSc1nc2sc3c(c2c(=O)[nH]1)CCC3	5	-16	6	1	-1	-7	·	·
CCCCN(C)CC(O)Cn1cc(/C=C/C(=O)c2ccc(C)cc2)c2ccccc21 (centres undefined)	-16	-19	26	74*	-11	-24	20	·
O=S(=O)(Nc1ccc(O)c(NS(=O)(=O)c2ccccc2)c1)c1ccccc1	-12	-26	14	18	6	-30	·	·
